# Bioassay records (PubChem)
# Abs 340nm = compound absorbs light at 340 nm; compound absorbance at 340 nm, fold over control; fold change at 10 µM; 65,000 tested, under 10 active; AID 708;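 active = at 10 µM dose, initial 340 nm absorbance at least 2 fold that of control wells; inactive = change under 2 fold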;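 also: initial absorbance extrapolated from kinetic A340 decline of NADH oxidation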
# DUSP1 inh = human dual specificity phosphatase 1 inhibition; 0.15% of 65,000 active; AID 374; P28562; recombinant MKP-1, OMFP hydrolysis fluorescence; inhibition, %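 (compounds tested at a single concentration somewhere between 10 and 100 µM)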;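 active = inhibition above about 50%, limit read from the data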;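 also: 0% = DMSO max control wells and 100% = wells with enzyme stopped by NaOH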
# Target sequence (P28562 whole entry, looked up): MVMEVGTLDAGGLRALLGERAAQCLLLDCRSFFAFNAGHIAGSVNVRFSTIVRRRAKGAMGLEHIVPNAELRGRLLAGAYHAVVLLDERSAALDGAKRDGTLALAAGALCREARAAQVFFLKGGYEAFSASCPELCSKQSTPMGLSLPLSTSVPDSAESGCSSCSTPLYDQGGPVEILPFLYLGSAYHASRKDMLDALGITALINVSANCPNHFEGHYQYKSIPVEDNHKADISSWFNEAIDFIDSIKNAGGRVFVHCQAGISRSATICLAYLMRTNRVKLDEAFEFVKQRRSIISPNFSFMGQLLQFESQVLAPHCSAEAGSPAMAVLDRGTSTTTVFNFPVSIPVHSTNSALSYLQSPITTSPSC
# Cdc25B block = inhibitors of human Cdc25B phosphatase; recombinant Cdc25B, OMFP fluorescence Ex485/Em525; inhibition, %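 (compounds tested at 10 µM final in the well)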; 0.1% of 65,000 active; in the data active = inhibition above about 50%
# Hsp90 block = displaces geldanamycin probe from tumor Hsp90; NCI-N417 lysate Hsp90, Cy3B-geldanamycin FP displacement; inhibition, % at 30 µM; 0.35% of 64,000 active;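 active = inhibition above 50%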;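 also: 0% = tracer plus lysate wells and 100% = tracer alone without lysate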
# Autofluor 339 = intrinsic fluorescence of library compounds, ex339/em460 – biochemical, MLSMR library, data from DPM-DC assay, artefact control, profiling panel; compound autofluorescence, ex339/em460 nm, NADH buffer; hits give high values; 1 = no-compound wells, NADH background; fluorescence fold increase at 10 µM; 5.5% of 65,000 active;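 active = at 10 µM, mean starting fluorescence two-fold or more over control wells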;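 also: signal is the first read of a kinetic run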
# NADH enzymes = blocks coupling enzymes of NAD/NADH assays; coupled PK/LDH NADH assays, four targets; 0.02% of 65,000 active; AID 774; IC50, µM (highest dose often 10 µM), without a hit: at the top dose inhibition;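 active = single-dose screening hits from any of four coupled enzyme assays that gave an IC50 when retested across doses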;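 also: the DPM-DC format reads NADH fluorescence rather than 340 nm absorbance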
# An asterisk follows results filed as active; . = no result shown. Most compounds without a hit are left out; they make up all but 5.7% or so of the library.
SMILES,Abs 340nm,DUSP1 inh,Cdc25B block,Hsp90 block,Autofluor 339,NADH enzymes
COc1ccc(CCNC(=O)CSc2nc(-c3ccco3)cc(C(F)(F)F)n2)cc1OC,1.1,-3,-9,0,1.1,3%
CN1CCN(C(=O)c2ccc(C3SCC(=O)N3Cc3ccco3)cc2)CC1 (configuration not stated),1.1,15,-1,-1,1.2,3%
COC(=O)C1=C(C)NC2=C(C(=O)CC(C)(C)C2)C1c1cccc(C)n1 (configuration not stated),1.1,28,6,-1,3.7*,0%
Nc1nc2n(n1)C(c1ccc(F)cc1)CC(c1ccc(F)cc1)N2 (configuration not stated),0.99,-14,0,-2,1.1,2%
O=S(=O)(c1ccc(-c2cn3ccccc3n2)cc1)N1CCOCC1,1.1,13,-15,.,2.2*,5%
OCCN(CCO)c1ncnc2c1sc1nc(N3CCOCC3)c3c(c12)CCCC3,1.1,27,-38,-1,1.5,6%
CCOC(=O)CN1CC23C=CC(O2)C(C(=O)Nc2ccc(C(C)=O)cc2)C3C1=O (configuration not stated),0.99,-7,-9,-1,1,4%
COc1ccc2[nH]c(=O)c(CN(Cc3cccnc3)C(=O)Nc3ccccc3)cc2c1,1.1,5,3,-5,2.5*,12%
COc1ccc2nc(C)c(C(=O)OCCN(C)C)cc2c1,1,-13,-7,-1,2.1*,7%
CCN(CC)C(=O)c1cc2c(=O)n3ccccc3nc2s1,1.1,2,-7,-2,2.1*,1%
CNc1oc(-c2cccs2)nc1C#N,1.1,22,28,5,2.4*,2%
CN(C(=O)c1cccc(C#N)c1)c1nnc(-c2cnccn2)s1,1,6,-6,0,1.1,6%
CCOCCCn1c(=N)c(C(N)=S)cc2c(=O)n3cccc(C)c3nc21,1.2,-11,-10,-9,1.9,9%
Cc1nc2ccccc2c2oc(C(=O)NCCN3CCN(C)CC3)cc12,1,4,-9,-2,1.1,3%
CCCCn1c2nc3ccccc3nc2c2c(=O)n(CCC)cnc21,1.1,2,10,-1,3.9*,9%
CC1=C(C(=O)OCCOC(C)C)C(c2cccnc2)C2=C(CCCC2=O)N1 (configuration not stated),1.1,-9,-6,-2,2.2*,2%
O=C(O)CCc1ccc(-c2ccc(F)cc2)n1CC(=O)O,1,8,-11,-3,1.1,2%
Cc1cc(C)n2nc3nc4c(cc3c2n1)CCCC4,1.1,3,-5,.,2.2*,6%
Cc1coc2c(C)c3oc(=O)c4c(c3cc12)CCC4,1.1,-1,4,-5,1.9,8%
CCCc1nnc(SCc2ccc(OC)cc2)n1N,1.1,-11,-10,1,1.1,1%
CCN(CC)c1ccc(C2C(C(=O)OCCOC(C)C)=C(C)NC3=C2C(=O)CCC3)cc1 (configuration not stated),1.1,22,0,-1,1.4,4%
COC(=O)c1ccc(C(=O)OC)c(NC(=O)c2cnc3n(c2=O)CCS3)c1,1.1,-9,-14,-9,2.4*,9%
COc1ccc(-c2ccc(-c3noc(C(C)C)n3)c(OC)n2)cc1,1.1,-16,-10,-5,4*,4%
O=c1[nH]c2cc3c(cc2cc1CN(Cc1cccs1)Cc1nnnn1Cc1ccco1)OCCO3,1,-15,4,-5,2.4*,11%
Cc1cc(C)c2[nH]c(=O)c(C(c3nnnn3C(C)(C)C)N3CCN(C(=O)c4ccco4)CC3)cc2c1 (configuration not stated),1.1,35,5,-2,2.4*,15%
SMILES,Abs 340nm,DUSP1 inh,Cdc25B block,Hsp90 block,Autofluor 339,NADH enzymes
O=c1[nH]c2c(cc1CNCCN1CCOCC1)c(-c1cccc(F)c1)nn2-c1ccccc1,1.1,37,-4,1,3.5*,20%
CCCCOc1ccccc1C1C(C(=O)OC)=CN(CC)C=C1C(=O)OC,1.1,5,-19,0,2.2*,7%
COc1ccc(CCNc2oc(COc3ccccc3F)nc2C#N)cc1OC,1,9,-7,-1,1.1,6%
CCOC(=O)c1oc2ccccc2c1NC(=O)c1ccccc1OC,1,-15,-8,-5,1.5,6%
CC(NC(=O)CSc1nc2ccccc2c(=O)n1CCCO)c1ccccc1 (configuration not stated),1,33,2,-2,1.1,6%
O=C(c1cc2ccccc2oc1=O)N1CCN(c2ccc(N3CCOCC3)nn2)CC1,1,1,-4,-3,1.1,1%
O=c1c2cc(N3CCOCC3)ccc2[nH]c(=S)n1CCCN1CCCCC1,1,-5,-7,-5,2.1*,5%
CC(=O)c1cc2c(cc1NC(=O)CN1CCCCC1C)OCO2 (configuration not stated),1.1,0,-19,-3,1.3,11%
Cc1cc(O)cc(O)c1-c1onc(C(F)(F)F)c1-c1cscn1,1,27,-4,69*,1.1,2%
O=C(O)c1cc(NCc2ccc3c(c2)OCO3)ccc1N1CCOCC1,1,5,9,1,2.5*,4%
COc1ccc(-c2c(C)oc3c(CN4CCN(C)CC4)c(O)ccc3c2=O)cc1,1.1,-1,-5,-4,2.2*,2%
COc1ccc(-c2nnc(SCC(=O)N3CCOCC3)o2)cc1,1,-18,2,1,1.2,1%
Cc1ccc(NC(=O)CN(C)S(=O)(=O)c2cccc3nsnc23)cc1Cl,1,-7,-12,-4,1.1,1%
Cc1ccc(-c2nc(C#N)c(NCc3cccc4c3OCO4)o2)cc1,1.1,13,7,0,2.6*,1%
Cc1ccc2[nH]c3c(N4CCN(Cc5ccccc5)CC4)ncnc3c2c1,1.1,-22,6,-5,1.8,5%
c1coc(-c2nc(-c3ccco3)c(-c3ccco3)nc2-c2ccco2)c1,1.1,41,21,.,2.2*,16%
Cn1c2ccccc2c2ncn(Cc3ccco3)c(=O)c21,1.1,-7,9,-10,2.9*,11%
COC(=O)c1cc(NCc2ccc3c(c2)OCO3)ccc1N1CCOCC1,0.99,27,-11,2,1.7,9%
CCCN1C(=O)c2ccccc2NC1c1ccc(OC)cc1OC (configuration not stated),1.1,-8,-14,-3,5.1*,12%
Clc1ccc(-c2nnc(-c3ccco3)o2)cc1,0.96,-6,-10,-5,1.7,6%
Cc1c2c(nc3c(C(=O)NC4CC4)cnn13)CCCC2,1,1,-1,0,1.2,3%
CC1CN(C(=O)Nc2ccc3snnc3c2)c2ccccc21 (configuration not stated),1.1,5,2,-3,1.1,5%
